# From PubChem BioAssay (Tox21)
# Results filed as inconclusive are left out. Where a call stands in place of a potency, no number is given. Unmarked numbers belong to inactive results. Active and inactive are the calls of the source. Unless noted, calls come from the whole dose curve; as a rule, active = well fitted curve in the direction sought with a large enough effect in the repeat runs; inconclusive = weak or mixed curves; inactive = no such curve, though single readings can be large; an effect the other way counts as inactive or inconclusive.
# What was measured:
# [1] = qHTS assay to identify small molecule antagonists of the thyroid receptor (TR) signaling pathway - cell viability counter screen (AID 743064); note: nearly all actives have a fitted effect of over 50% in size; note: potency is the fitted concentration of half-maximal effect
# Method in brief: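 GH3.TRE-Luc rat pituitary cells dosed after 4 hr plating, co-stimulated with T3 at 1 nM final, incubated 23.5 h at 37 C. Viability measured in the same wells by CellTiter-Fluor fluorescence after 30 min further at 37 C.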
# [2] = qHTS assay to identify small molecule antagonists of the thyroid receptor (TR) signaling pathway (AID 743065); note: nearly all actives have a fitted effect of over 55% in size; note: potency is the fitted concentration of half-maximal effect
# Method in brief: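 Antagonism measured as loss of luciferase signal in GH3 cells stably carrying a TRE-luciferase reporter, co-treated with compound and T3 (1 nM final) for 23.5 h at 37 C. Viability was read in the same well by CellTiter-Fluor.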
# [3] = tested on: thyroid hormone receptor (rat, GH3 cells); test: qHTS assay to identify small molecule agonists of the thyroid receptor (TR) signaling pathway (AID 743066; calls by dose curve)
# [4] = qHTS assay to identify small molecule antagonists of the estrogen receptor alpha (ER-alpha) signaling pathway - cell viability counter screen (AID 743074; calls by dose curve;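 note: HEK293 cells carrying ER-alpha-UAS-bla reporter stimulated with 17beta-estradiol; nearly all actives have a fitted effect of over 45% in size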)
# [5] = qHTS assay to identify small molecule antagonists of the estrogen receptor alpha (ER-alpha) signaling pathway using the BG1 cell line - cell viability counter screen (AID 743081);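 note: compound given together with 17beta-estradiol as the ER stimulus; nearly all actives have a fitted effect of over 45% in size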
# [6] = biological target: Aromatase (Homo sapiens) (UniProt P11511); test: qHTS assay to identify aromatase inhibitors (AID 743083); note: nearly all actives have a fitted effect of over 55% in size; note: potency is the fitted concentration of half-maximal effect
# Chain of Aromatase (Homo sapiens) (P11511 whole entry, looked up): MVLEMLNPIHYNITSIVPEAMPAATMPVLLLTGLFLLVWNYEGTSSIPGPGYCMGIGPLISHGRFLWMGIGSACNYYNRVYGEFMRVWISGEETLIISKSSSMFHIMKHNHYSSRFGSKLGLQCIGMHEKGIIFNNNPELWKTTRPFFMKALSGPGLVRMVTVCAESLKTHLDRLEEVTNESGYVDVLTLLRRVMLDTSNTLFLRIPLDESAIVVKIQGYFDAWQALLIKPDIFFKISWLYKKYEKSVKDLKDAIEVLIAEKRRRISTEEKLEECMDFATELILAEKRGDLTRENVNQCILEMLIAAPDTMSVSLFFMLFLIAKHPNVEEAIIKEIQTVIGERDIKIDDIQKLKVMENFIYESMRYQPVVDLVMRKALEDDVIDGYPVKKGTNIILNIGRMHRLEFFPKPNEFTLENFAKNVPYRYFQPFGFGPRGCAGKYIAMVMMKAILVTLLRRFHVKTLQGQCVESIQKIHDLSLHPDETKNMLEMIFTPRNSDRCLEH
# [7] = qHTS assay to identify aromatase inhibitors - cell viability counter screen (AID 743084);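 note: cells stimulated with testosterone during compound exposure; nearly all actives have a fitted effect of over 55% in size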
# [8] = qHTS assay to identify small molecule that activate the aryl hydrocarbon receptor (AhR) signaling pathway - cell viability counter screen (AID 743086);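 note: HepG2 liver cells carrying the AhR DRE luciferase reporter; nearly all actives have a fitted effect of over 45% in size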
# Method in brief: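 Cytotoxicity counter screen: CellTiter-Fluor signal (30 min, 37 C) in 4000 HepG2 cells/well carrying the DRE-luciferase reporter, following 24 h compound exposure at 37 C.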
# [9] = biological target: Peroxisome proliferator-activated receptor gamma (Homo sapiens) (UniProt P37231); test: qHTS assay to identify small molecule agonists of the peroxisome proliferator-activated receptor gamma (PPARg) signaling pathway (AID 743094; active = well fitted activation curve with a large enough effect in the signal ratio in the repeat runs, not every such curve was filed as active; the % refers to the signal ratio)
# Chain of Peroxisome proliferator-activated receptor gamma (Homo sapiens) (P37231 whole entry, looked up): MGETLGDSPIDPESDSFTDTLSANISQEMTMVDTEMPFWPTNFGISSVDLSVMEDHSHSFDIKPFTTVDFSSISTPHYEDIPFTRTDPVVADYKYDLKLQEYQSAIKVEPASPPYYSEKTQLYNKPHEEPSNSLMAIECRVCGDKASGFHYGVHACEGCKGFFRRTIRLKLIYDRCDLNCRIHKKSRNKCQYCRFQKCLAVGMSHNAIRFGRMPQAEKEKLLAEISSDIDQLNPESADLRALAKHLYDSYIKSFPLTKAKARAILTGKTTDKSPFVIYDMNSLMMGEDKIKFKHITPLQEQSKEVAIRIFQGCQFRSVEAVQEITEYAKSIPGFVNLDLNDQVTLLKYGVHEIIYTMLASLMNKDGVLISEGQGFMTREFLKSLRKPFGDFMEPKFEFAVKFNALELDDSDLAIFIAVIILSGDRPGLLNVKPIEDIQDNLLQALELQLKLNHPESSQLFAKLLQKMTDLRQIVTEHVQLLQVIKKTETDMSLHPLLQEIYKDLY
# Method in brief: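 Fluorescence-based beta-lactamase readout in HEK293H PPARg UAS-bla cells after 17 h compound exposure (37C) and 1 h B/G FRET substrate incubation at room temperature.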
# [10] = biological target: Peroxisome proliferator-activated receptor gamma (Homo sapiens) (UniProt P37231); test: qHTS assay to identify small molecule antagonists of the peroxisome proliferator-activated receptor gamma (PPARg) signaling pathway (AID 743191; calls by dose curve; note: nearly all actives have a fitted effect of over 30% in size)
# Method in brief: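 Beta-lactamase reporter under UAS control in HEK293H PPARg-bla cells; compound treatment 17 h at 37C. Read-out: fluorescence intensity after 1 h room-temperature incubation with LiveBLAzer B/G FRET substrate.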
# [11] = qHTS assay to identify small molecule antagonists of the peroxisome proliferator-activated receptor gamma (PPARg) signaling pathway - cell viability counter screen (AID 743194); settings: Potency: co-treated with 50 nM rosiglitazone; note: nearly all actives have a fitted effect of over 55% in size
# Method in brief: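 Viability was measured as CellTiter-Glo luminescence in GeneBLAzer PPARg UAS-bla HEK293H cells. These cells had been exposed 17 h at 37 C to compounds together with rosiglitazone at 50 nM final, with the beta-lactamase readout taken in the same wells.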
# [12] = qHTS assay for small molecule agonists of the antioxidant response element (ARE) signaling pathway (AID 743202; active = well fitted activation curve with a large enough effect in the signal ratio in the repeat runs, not every such curve was filed as active; the % refers to the signal ratio)
# Method in brief: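 Beta-lactamase reporter activity, read as fluorescence intensity, reflects ARE/Nrf2 pathway induction in HepG2 cells after 16 h compound exposure at 37 C; substrate loading was 2 h at room temperature.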
# [13] = qHTS assay for small molecule agonists of the antioxidant response element (ARE) signaling pathway - cell viability counter screen (AID 743203; calls by dose curve; note: nearly all actives have a fitted effect of over 55% in size)
# Method in brief: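 Parallel cytotoxicity read-out for the ARE-bla screen: HepG2 reporter cells, 16 hrs with compounds, then CellTiter-Glo luminescence.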
# [14] = qHTS assay for small molecule activators of the heat shock response signaling pathway - cell viability counter screen (AID 743209); note: nearly all actives have a fitted effect of over 50% in size
# Method in brief: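 To flag cytotoxic compounds, HSE-bla HeLa cells plated at 1500 cells/well were dosed for 5 h at 37 C, followed by the reporter FRET read and then CellTiter-Glo, with luminescence recorded 30 min after reagent addition.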
# [15] = qHTS assay for small molecule activators of the heat shock response signaling pathway (AID 743210; active = well fitted activation curve with a large enough effect in the signal ratio in the repeat runs, with a control signal flat, not every such curve was filed as active; the % refers to the signal ratio;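 note: HeLa cells with beta-lactamase reporter driven by heat shock elements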)
# Method in brief: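 Fluorescence from a cleaved B/G FRET substrate (2.5 h, room temp) reports HSE-driven beta-lactamase in HeLa cells treated 5 h at 37 C with DMSO-dissolved compounds.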
# [16] = biological target: Aryl hydrocarbon receptor (Homo sapiens) (UniProt P35869); test: qHTS assay to identify small molecule that activate the aryl hydrocarbon receptor (AhR) signaling pathway (AID 743085); note: nearly all actives have a fitted effect of over 15% in size; note: potency is the fitted concentration of half-maximal effect;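 for activation: HG2L7.5c1 human HepG2 liver cells with stably integrated DRE-driven firefly reporter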
# Chain of Aryl hydrocarbon receptor (Homo sapiens) (P35869 whole entry, looked up): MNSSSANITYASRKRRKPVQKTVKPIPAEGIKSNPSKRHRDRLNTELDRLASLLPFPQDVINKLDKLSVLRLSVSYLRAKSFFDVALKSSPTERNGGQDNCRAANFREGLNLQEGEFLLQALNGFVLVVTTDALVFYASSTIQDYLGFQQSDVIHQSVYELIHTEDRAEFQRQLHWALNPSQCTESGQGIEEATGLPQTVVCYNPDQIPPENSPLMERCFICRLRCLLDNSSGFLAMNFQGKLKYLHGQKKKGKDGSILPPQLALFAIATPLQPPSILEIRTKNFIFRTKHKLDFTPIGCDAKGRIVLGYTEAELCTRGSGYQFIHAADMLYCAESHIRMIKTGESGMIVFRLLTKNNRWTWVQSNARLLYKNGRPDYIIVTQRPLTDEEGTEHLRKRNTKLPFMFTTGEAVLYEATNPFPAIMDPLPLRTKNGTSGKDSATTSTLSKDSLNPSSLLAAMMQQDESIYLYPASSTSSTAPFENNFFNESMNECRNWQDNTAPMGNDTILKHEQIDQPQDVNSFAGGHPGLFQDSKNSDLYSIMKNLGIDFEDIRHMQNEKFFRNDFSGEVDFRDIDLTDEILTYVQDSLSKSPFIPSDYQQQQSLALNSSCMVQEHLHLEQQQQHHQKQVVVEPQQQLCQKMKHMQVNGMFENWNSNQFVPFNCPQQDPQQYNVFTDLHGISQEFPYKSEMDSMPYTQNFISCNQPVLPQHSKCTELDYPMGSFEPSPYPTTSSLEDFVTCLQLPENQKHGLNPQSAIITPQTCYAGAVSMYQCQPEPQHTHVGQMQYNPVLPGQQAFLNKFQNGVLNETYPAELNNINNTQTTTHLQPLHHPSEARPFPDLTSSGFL
# Method in brief: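 HepG2 cells stably carrying a 20-DRE firefly luciferase reporter (HG2L7.5c1) treated with compound for 24 hr at 37C. Luciferase read by ONE-Glo luminescence, with CellTiter-Fluor viability read first.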
# [17] = biological target: Estrogen receptor (Homo sapiens) (UniProt P03372); test: qHTS assay to identify small molecule agonists of the estrogen receptor alpha (ER-alpha) signaling pathway (AID 743075; calls by dose curve;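 note: HEK293 GripTite cells with ER-alpha and UAS-driven beta-lactamase reporter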)
# Chain of Estrogen receptor (Homo sapiens) (P03372 whole entry, looked up): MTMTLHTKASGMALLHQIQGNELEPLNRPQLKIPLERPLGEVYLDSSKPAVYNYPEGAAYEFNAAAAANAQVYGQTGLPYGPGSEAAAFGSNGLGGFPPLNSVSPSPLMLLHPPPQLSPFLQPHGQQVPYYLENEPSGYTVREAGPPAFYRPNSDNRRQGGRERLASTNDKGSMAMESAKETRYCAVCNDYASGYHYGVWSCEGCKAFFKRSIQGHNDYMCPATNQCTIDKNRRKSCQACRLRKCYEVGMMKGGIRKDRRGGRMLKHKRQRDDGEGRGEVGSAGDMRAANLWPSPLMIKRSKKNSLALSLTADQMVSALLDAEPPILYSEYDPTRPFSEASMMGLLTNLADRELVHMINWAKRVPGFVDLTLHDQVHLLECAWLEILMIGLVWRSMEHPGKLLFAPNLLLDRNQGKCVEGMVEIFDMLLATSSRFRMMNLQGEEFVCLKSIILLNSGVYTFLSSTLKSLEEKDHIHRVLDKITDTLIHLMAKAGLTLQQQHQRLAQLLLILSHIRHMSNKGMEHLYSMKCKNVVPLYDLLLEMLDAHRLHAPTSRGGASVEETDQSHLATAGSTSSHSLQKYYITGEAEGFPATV
# [18] = biological target: Estrogen receptor (Homo sapiens) (UniProt P03372); test: qHTS assay to identify small molecule agonists of the estrogen receptor alpha (ER-alpha) signaling pathway using the BG1 cell line (AID 743079); settings: BG1Luc4E2 cells, ERE-luciferase agonist, 22 h; at 70.3 µM (top of the series); note: nearly all actives have a fitted effect of over 20% in size
# [19] = qHTS assay to identify small molecule antagonists of the estrogen receptor alpha (ER-alpha) signaling pathway using the BG1 cell line (AID 743080; calls by dose curve;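 note: BG1 cells stimulated with 17beta-estradiol alongside compound; nearly all actives have a fitted effect of over 25% in size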)
# Method in brief: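 BG1-Luc-4E2 cells (endogenous full-length ER-alpha, 4xERE luciferase) hormone-starved 5 days in charcoal-stripped FBS, plated 4,000/well for 24 h, then compound plus 17beta-estradiol for 21.5 h at 37 C; ONE-Glo luminescence read.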
Structure (SMILES),Potency [1],Potency [2],Potency [3],outcome [4],Potency [5],Potency [6],Potency [7],outcome [8],outcome [9],Potency [10],Potency [11],Potency [12],Potency [13],Potency [14],outcome [15],Potency [16],Potency [17],activation [18],Potency [19]
CCCCOC(=O)c1ccccc1C(=O)O,inactive,inactive,inactive,inactive,inactive,inactive,inactive,inactive,inactive,inactive,inactive,inactive,inactive,inactive,inactive,–,–,–,–
CC(C)[N+](=O)[O-],inactive,inactive,inactive,inactive,inactive,inactive,inactive,inactive,inactive,–,inactive,–,inactive,inactive,inactive,inactive,–,–,–
C(CCOCC1CO1)COCC1CO1 (stereo unspecified),inactive,42.6 µM (active),inactive,–,inactive,inactive,inactive,inactive,–,–,–,–,inactive,–,–,inactive,inactive,0.112%,inactive
CCCSC(=O)N(CCC)CCC,inactive,inactive,inactive,inactive,inactive,inactive,inactive,inactive,–,–,inactive,inactive,inactive,inactive,–,inactive,–,–,–
CCCCCCBr,inactive,inactive,inactive,inactive,inactive,inactive,inactive,inactive,–,–,inactive,inactive,inactive,inactive,inactive,inactive,–,–,–
COCC(=O)N(c1c(C)cccc1C)N1CCOC1=O,inactive,inactive,inactive,inactive,inactive,inactive,inactive,inactive,–,–,–,–,inactive,inactive,inactive,–,–,–,–
COC(=O)COc1ccc(Cl)cc1Cl,inactive,inactive,inactive,inactive,inactive,–,–,inactive,–,–,inactive,inactive,inactive,inactive,inactive,–,–,–,–
CN(C)CCc1ccc(O)cc1,inactive,inactive,inactive,inactive,inactive,inactive,inactive,inactive,inactive,inactive,inactive,inactive,inactive,inactive,inactive,inactive,–,–,–
[As]#[In],inactive,inactive,inactive,inactive,inactive,inactive,inactive,inactive,–,–,inactive,–,inactive,inactive,inactive,inactive,–,–,–
CC(C)(C)C(=O)C(Oc1ccc(Cl)cc1)n1cncn1 (stereo unspecified),inactive,inactive,inactive,inactive,inactive,54.4 µM (active),inactive,inactive,inactive,inactive,–,inactive,inactive,inactive,–,48.5 µM (active),–,–,–
COc1cc(OC)nc(Oc2cccc(Oc3nc(OC)cc(OC)n3)c2C(=O)O)n1,inactive,inactive,inactive,inactive,inactive,inactive,inactive,inactive,inactive,inactive,–,–,–,inactive,inactive,inactive,–,–,–
O=[N+]([O-])c1cccc2c([N+](=O)[O-])cccc12,inactive,inactive,inactive,inactive,inactive,inactive,inactive,inactive,inactive,inactive,–,–,inactive,–,inactive,inactive,–,–,–
CN1CCC(O)(c2ccc(F)cc2)C(C(=O)c2ccc(F)cc2)C1 (stereo unspecified),21.1 µM (active),26.6 µM (active),inactive,inactive,inactive,inactive,inactive,inactive,inactive,inactive,–,–,inactive,–,–,–,–,–,–
CCC(C)(C)c1cc(-n2nc3ccccc3n2)c(O)c(C(C)(C)CC)c1,inactive,inactive,inactive,inactive,inactive,inactive,inactive,inactive,inactive,–,inactive,inactive,inactive,inactive,inactive,inactive,–,–,–
CNC(=O)Oc1c(C(C)(C)C)cc(C)cc1C(C)(C)C,inactive,inactive,inactive,inactive,inactive,inactive,inactive,inactive,inactive,inactive,inactive,inactive,inactive,inactive,–,inactive,–,–,–
ClCC(Cl)Cl,inactive,inactive,inactive,inactive,inactive,inactive,inactive,inactive,inactive,inactive,inactive,–,inactive,inactive,inactive,inactive,–,–,inactive
